Source: PubChem BioAssay (EPA / NIEHS)
Activity calls are given as the source filed them. The calls were made as follows: active = hit-call score of the fitted dose curve at least 0.9, where 1 is the maximum; inactive = score below 0.9.

test: ATG_NRF2_ARE_CIS: Attagene CIS-FACTORIAL HepG2 Assay for human Nuclear Factor Erythroid 2 Related Factor 2 (NFR2) response to Antioxidant Response Elements (ARE) (AID 2282992); conditions: HepG2 Attagene ARE/NRF2 reporter, transcription factor activity; actives raise or lower the signal
Protocol: ATG_CIS is a cell-based, multiplexed-readout assay that uses HepG2, a human liver cell line, with measurements taken at 24 hours after chemical dosing in a 24-well plate.ATG_NRF2_ARE_CIS is one of 52 assay component(s) measured or calculated from the ATG_CIS assay. It is designed to make measurements of mRNA induction, a form of inducible reporter, as detected with fluorescence intensity signals by Reverse transcription polymerase chain reaction (RT-PCR) and Capillary electrophoresis technology.Data from the assay component ATG_NRF2_ARE_CIS was analyzed into 1 assay endpoint. This assay endpoint, ATG_NRF2_ARE_CIS, was analyzed with bidirectional fitting relative to DMSO as the negative control and baseline of activity. Using a type of inducible reporter, measures of mRNA for gain or loss-of-signal activity can be used to understand the reporter gene at the transcription factor-level as they relate to the gene NFE2L2. Furthermore, this assay endpoint can be referred to as a primary readout, because this assay has produced multiple assay endpoints where this one serves a reporter gene function. To generalize the intended target to other relatable targets, this assay endpoint is annotated to the dna binding intended target family, where the subfamily is basic leucine zipper.
Human liver HepG2 cells are transiently transfected with multiple reporter transcription units (MRTUs) in 6-well plates using FuGene 6 reagent (Roche; 3 ml FuGene/1 mg DNA). The MRTU constructs are regulated by a cis-regulating element (promoter). […] A major difference between the CIS and TRANS system is that in CIS activities of endogenous TFs are measured, whereas the TRANS assay evaluates changes in activities of exogenous, chimeric NR-Gal4 proteins. […] At the end of 24 hour incubation, total RNA was isolated using TriZol reagent (Invitrogen). The isolated RNA is then reverse-transcribed using oligo(dT) primer and Mo-MLV reverse transcriptase (Invitrogen) with DNAse I (Ambion) treatment for 30 min. The one-tenth of the produced cDNA was amplified by PCR using Taq DNA polymerase (Invitrogen) and two reporter sequence-specific primers. The PCR products were fluorescently labeled by primer extension with 6-arboxyfluorescein (6-FAM) 5'-labeled reporter sequence-specific primer (2 min at 95 C, 20 s at 68 C and 10 min at 72 C) and these products were digested with 5U of HpaI (New England Biolabs) for 2h at 37 C. The fragments were purified using Qiaquick PCR columns (Qiagen), analyzed on an ABI 3130xL genetic analyzer (Applied Biosystems) with peak positions identified by using a set of X-rhodamine (ROX)-labeled MapMarker1000 molecular weight standards (BioVentures). The raw capillary electrophoresis data was processed using Attagraph software (Attagene).

| SMILES | outcome | AC50 |
| --- | --- | --- |
| O=c1[nH]c2ccccc2c(=O)o1 | inactive | – |
| Cc1ccc(C(=O)Cl)cc1 | inactive | – |
| NC(=O)C(F)(F)C(F)(F)F | inactive | – |
| O=C(O)CF | inactive | – |
| CC(=O)c1ccc(-c2ccccc2)cc1 | inactive | – |
| O=P(Oc1ccccc1)(Oc1ccccc1)Oc1ccccc1 | – | 28.5 µM (active) |
| OCC(F)(F)OC(F)(F)C(F)(F)OC(F)(F)CO | inactive | – |
| OCC(F)(F)OC(F)(F)C(F)(F)OC(F)(F)C(F)(F)OC(F)(F)F | inactive | – |
| CCCCc1ccccc1 | inactive | – |
| C/C(=N\NC(=O)Nc1cc(F)cc(F)c1)c1ncccc1C(=O)O | inactive | – |
| N#Cc1cc([N+](=O)[O-])ccc1N | – | 27.2 µM (active) |
| CC(C)(C)OOC(C)(C)C | inactive | – |
| CC1(C)CN=C(NN=C(/C=C/c2ccc(C(F)(F)F)cc2)/C=C/c2ccc(C(F)(F)F)cc2)NC1 | – | 3.06 µM (active) |
| C=CC(=O)OCC(CC)(COC(=O)C=C)COC(=O)C=C | – | 1.65 µM (active) |
| CCCCc1ccc(O)cc1 | – | 66.7 µM (active) |
| COCCOCCO | inactive | – |
| CC(C)Nc1ccc(Nc2ccccc2)cc1 | – | 8.92 µM (active) |
| Clc1ccc(Oc2ccccc2)cc1 | – | 177 µM (active) |
| Oc1ccccc1Br | inactive | – |
| Cc1ccc(N)cc1N | inactive | – |

| SMILES | outcome | AC50 |
| --- | --- | --- |
| CCOP(=O)(O)C(N)=O | inactive | – |
| Oc1ccc(I)cc1 | – | 67.3 µM (active) |
| FC(F)(F)C(F)(C(F)(F)F)C(F)(F)C(F)(F)CC1CO1 (stereo not given) | inactive | – |
| CCOC(=O)c1ccccc1N | inactive | – |
| Cc1ccc2c(c1N)C(=O)c1ccccc1C2=O | – | 42.4 µM (active) |
| O=C(O)C(F)(F)OC(F)(F)C(F)(F)OC(F)(F)C(=O)O | inactive | – |
| Nc1ccc(Cl)cc1 | inactive | – |
| CC(C)(C)N(NC(=O)c1ccc(Cl)cc1)C(=O)c1ccccc1 | inactive | – |
| CCC1(c2ccccc2)C(=O)N=C(O)NC1=O (stereo not given) | inactive | – |
| CCOP(=S)(S)OCC | – | 67.4 µM (active) |
| O=S(=O)(c1ccc(O)cc1)c1ccc(O)cc1 | inactive | – |
| N#C/C=C/c1ccccc1 | inactive | – |
| CCOP(=S)(OCC)SCSCC | – | 73 µM (active) |
| Cc1c([N+](=O)[O-])cc2c(c1[N+](=O)[O-])C(C)(C)CC2(C)C | inactive | – |
| O=C(O)C(F)(F)OC(F)(F)C(F)(F)OC(F)(F)F | inactive | – |
| ClC(Cl)(Cl)c1ccccc1 | inactive | – |
| N#Cc1c(-c2ccc(Cl)cc2)[nH]c(C(F)(F)F)c1Br | – | 0.0823 µM (active) |
| CNC(=O)Oc1ccc(N(C)C)c(C)c1 | inactive | – |
| CC(Cl)CN(C)C (stereo not given) | – | 28.4 µM (active) |
| CCCCC(CC)COC(=O)c1c(Br)c(Br)c(Br)c(Br)c1C(=O)OCC(CC)CCCC (stereo not given) | inactive | – |
